In all, about 96,000 compounds went through this assay and about 20,000 (21%) were called active.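 Rule for the calls: active = CYP2C19 inhibition above a set limit at 5 µM in the primary screen (cut at about 50% in these data); inactive = the rest.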 A selection follows.
Biological target: Cytochrome P450 2C19 (Homo sapiens) (UniProt P33261)
Test: blockers of cytochrome P450 2C19 activity – biochemical, luminescence, ADME assay, primary screen (AID 778);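 note: plate controls were negative control wells for no effect and 2.5 mM tranylcypromine positive control for full effect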
Conditions: CYP2C19 Supersomes, luciferin-H EGE luminescence, 30 min; at 5 µM; active compounds read high

Cytochrome P450 2C19 (Homo sapiens), sequence (P33261 whole entry, looked up): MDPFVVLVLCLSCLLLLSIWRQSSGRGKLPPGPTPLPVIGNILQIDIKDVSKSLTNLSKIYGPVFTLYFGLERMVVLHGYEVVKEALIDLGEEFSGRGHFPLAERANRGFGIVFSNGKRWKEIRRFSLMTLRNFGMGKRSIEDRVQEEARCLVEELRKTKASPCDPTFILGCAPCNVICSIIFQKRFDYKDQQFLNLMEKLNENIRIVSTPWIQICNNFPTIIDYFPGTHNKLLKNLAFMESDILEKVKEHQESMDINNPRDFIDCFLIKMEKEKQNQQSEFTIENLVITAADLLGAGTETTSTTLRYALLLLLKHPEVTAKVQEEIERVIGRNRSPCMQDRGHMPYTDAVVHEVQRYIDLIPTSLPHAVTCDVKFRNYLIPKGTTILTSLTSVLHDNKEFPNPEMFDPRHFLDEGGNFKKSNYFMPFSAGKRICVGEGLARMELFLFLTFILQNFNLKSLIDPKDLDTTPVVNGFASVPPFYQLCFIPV

Question: Which inhibition does the source give for `Nc1ccc(-c2sc(N)nc2-c2ccccc2)cc1` here?
Answer: The inhibition was 61.8% (active).

Question: For `O=C(COc1ccc2oc3c(c2c1)CCCC3)Nc1ccccn1`, which inhibition is on record?
Answer: Its inhibition is 21.2% (inactive).

Question: `Cn1c(=O)c2c(nc(NCCc3ccccc3)n2Cc2ccccc2)n(C)c1=O` was tested. Which inhibition did it give?
Answer: The inhibition was 8.9% (inactive).

Question: Which inhibition does the source give for `NC(=O)c1c(NC(=O)CSc2nnc(-c3ccco3)n2N)sc2c1CCCC2` here?
Answer: Its inhibition is 33.7% (inactive).

Question: `CCCCOC(=O)c1[nH]c(C)c(C(=O)OC)c1C` was tested. Which inhibition did it give?
Answer: The inhibition was 81.6% (active).

Question: How did the inhibition turn out when `Cc1c(CN2CCC(C)CC2)c(=O)n(-c2ccccc2)n1C` was run?
Answer: Its inhibition is -0.1% (inactive).

Question: For `CC(=O)c1cc2c(cc1N)OCO2`, which inhibition is on record?
Answer: The inhibition was 5.3% (inactive).

Question: Which inhibition does the source give for `COc1ccc(Cl)cc1C(=O)Nc1ccc(N(C)C(C)=O)cc1` here?
Answer: Its inhibition is 25.6% (inactive).

Question: With `Cc1cccc(-n2ncc(C#N)c2-n2cccc2)c1` as the compound, how does the inhibition read?
Answer: Its inhibition is 21.9% (inactive).

Question: `CC(=O)c1ccc2c(c1)c1ccccc1n2CC(C)C` was tested. Which inhibition did it give?
Answer: The inhibition was 16.4% (inactive).

Question: `Cc1nc2c(c(=O)n1Cc1ccco1)c1nc3ccccc3nc1n2Cc1ccccc1` was tested. Which inhibition did it give?
Answer: Its inhibition is 3% (inactive).

Question: How did the inhibition turn out when `COc1cc(/C=C2\SC(=S)N(Nc3ncc(C(F)(F)F)cc3Cl)C2=O)cc(OC)c1OC` was run?
Answer: Its inhibition is 31.7% (inactive).

Question: How did the inhibition turn out when `O=C(Nc1nc(-c2ccncc2)cs1)C1COc2ccccc2O1` (stereo not drawn) was run?
Answer: Its inhibition is 96.4% (active).

Question: How did the inhibition turn out when `CCOc1cccc(NC(=O)CC#N)c1` was run?
Answer: Its inhibition is -5.8% (inactive).

Question: With `c1ccc(CCn2nnnc2CN2CCN(C3CCCC3)CC2)cc1` as the compound, how does the inhibition read?
Answer: The inhibition was -12% (inactive).

Question: How did the inhibition turn out when `N#Cc1cccc(NC(=O)CCC2CCCC2)c1` was run?
Answer: Its inhibition is 73.6% (active).

Question: `Cc1onc(-c2c(Cl)cccc2Cl)c1C(=O)c1c[nH]c(C(=O)NC2CC2)c1` was tested. Which inhibition did it give?
Answer: The inhibition was 0.9% (inactive).

Question: With `CN1CCCc2cc(C#N)c(=O)[nH]c21` as the compound, how does the inhibition read?
Answer: Its inhibition is 10.9% (inactive).

Question: Which inhibition does the source give for `Cc1cc(C)cc(N(CC(=O)N2CC=C(c3ccccc3)CC2)S(=O)(=O)c2c(C)noc2C)c1` here?
Answer: Its inhibition is 89.1% (active).

Question: `CCN1CCCC1CNc1ncnc2c1[nH]c1ccc(F)cc12` (stereo not drawn) was tested. Which inhibition did it give?
Answer: Its inhibition is 14.6% (inactive).

Question: With `Cc1ccc(S(=O)(=O)/N=C(\CN2CCOCC2)N2CCOCC2)cc1` as the compound, how does the inhibition read?
Answer: Its inhibition is -1.3% (inactive).

Question: For `CC(=O)CCS(=O)(=O)c1ccc(C)c(C)c1`, which inhibition is on record?
Answer: Its inhibition is 35.1% (inactive).

Question: How did the inhibition turn out when `Cn1nnc(NC(=O)CSc2ncn[nH]2)n1` was run?
Answer: The inhibition was -2% (inactive).

Question: For `NC(CSC12CC3CC(CC(C3)C1)C2)C(=O)O` (stereo not drawn), which inhibition is on record?
Answer: Its inhibition is 12.9% (inactive).

Question: With `O=C(c1cccc2ccccc12)N1CCN(c2ccccc2F)CC1` as the compound, how does the inhibition read?
Answer: Its inhibition is 35.4% (inactive).

Question: Which inhibition does the source give for `COC(=O)c1ccccc1Sc1c(/C=N/OCc2ccc(Cl)cc2)c(C(F)(F)F)nn1C` here?
Answer: Its inhibition is 72.6% (active).

Question: How did the inhibition turn out when `N#CC1=C(N)Oc2c(sc3ccccc23)C1c1ccco1` (stereo not drawn) was run?
Answer: Its inhibition is 22.6% (inactive).

Question: How did the inhibition turn out when `O=C(/C=C/c1cccs1)c1cc(Cl)ccc1OC(=O)N1CCOCC1` was run?
Answer: Its inhibition is 90.6% (active).

From PubChem BioAssay AID778 (Sanford-Burnham Center for Chemical Genomics, 2007)
